In ChEMBL document CHEMBL3988442, “University of Dundee, Small-Polar-MMV Screening Library” (2021):

Key:
[1] = biological target: T1, Aspartate--tRNA(Asp/Asn) ligase (Mycobacterium tuberculosis (strain ATCC 25618 / H37Rv)) (UniProt P9WFW3); assay: Assay for Asp RNA synthetase-1 from Mycobacterium tuberculosis; assay type: functional; set-up: scale not given: direction of the effect not stated beside the values; settings: 30 µM; further: in the data most compounds retested in dose-response had high values
T1 sequence (whole entry): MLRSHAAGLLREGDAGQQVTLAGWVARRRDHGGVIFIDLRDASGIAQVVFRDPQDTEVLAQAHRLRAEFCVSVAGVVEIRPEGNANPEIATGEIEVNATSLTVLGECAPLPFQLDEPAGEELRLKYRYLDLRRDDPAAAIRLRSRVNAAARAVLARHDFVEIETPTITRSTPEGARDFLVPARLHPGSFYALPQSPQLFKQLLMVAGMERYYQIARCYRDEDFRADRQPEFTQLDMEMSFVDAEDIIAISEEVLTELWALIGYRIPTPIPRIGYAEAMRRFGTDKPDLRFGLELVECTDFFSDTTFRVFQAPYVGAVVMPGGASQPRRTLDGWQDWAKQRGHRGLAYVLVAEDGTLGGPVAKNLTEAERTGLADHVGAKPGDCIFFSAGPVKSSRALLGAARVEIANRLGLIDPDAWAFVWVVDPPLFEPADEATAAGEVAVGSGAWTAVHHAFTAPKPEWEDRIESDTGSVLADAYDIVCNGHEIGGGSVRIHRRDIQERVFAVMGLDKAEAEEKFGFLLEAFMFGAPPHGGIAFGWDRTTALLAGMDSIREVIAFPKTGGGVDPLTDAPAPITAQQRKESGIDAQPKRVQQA

[2] = biological target: Shiga toxin 2 (Escherichia coli O157:H7) (UniProt P09385+P09386); assay: E. coli 0.157:H7 Shiga Toxin SOP - stx2 screening assay; assay type: functional; set-up: scale not given: direction of the effect not stated beside the values; settings: 30 µM

Structure (SMILES)	Percent Effect [1]	Percent Effect [2]
COc1cccc(C(=O)NCC(O)c2cccs2)c1 (stereo not drawn)	-4.63%	2.93%
CC(C)n1ncc2c1NC(=O)CC21C(=O)Nc2c(Cl)cccc21 (stereo not drawn)	4.56%	-7.34%
CC(C)N(C)Cc1cn2c(n1)CN(C(=O)Cc1ccsc1)CC2	2.92%	-5.19%
CC(OCC(F)(F)F)C(=O)N1CCCCC1 (stereo not drawn)	1.09%	-2.39%
CC(C)n1ccnc1C1CCN(Cc2ccc(Cl)s2)CC1	4.1%	-48.4%
CN(CCc1cccs1)C1CCCN(Cc2noc(C3CC3)n2)C1 (stereo not drawn)	-1.53%	16.2%
O=C(Nc1ccccn1)C1CC(=O)N(Cc2ccccn2)C1 (stereo not drawn)	2.43%	-18.5%
c1cnn(CC2CN(Cc3noc(C4CC4)n3)CCO2)c1 (stereo not drawn)	0.485%	5.97%
CCc1cnc(CN2CCC(N(C)Cc3noc(C4CC4)n3)C2)o1 (stereo not drawn)	-1.09%	-33.4%
Cc1nn(C)c(N2CCOCC2)c1CNC1CCc2cc(F)ccc21 (stereo not drawn)	-1.16%	-5.02%
O=C(CCc1nc2cccnc2[nH]1)NCc1ccc2c(c1)OCO2	0.0581%	-41.8%
Cc1ccc(C(=O)N2CCC3(CC2)NC(=O)CC3c2ccccc2)cn1 (stereo not drawn)	3.23%	-13.9%
COC(=O)C(c1cc(F)ccc1F)N(C)C(=O)c1cccnc1O (stereo not drawn)	-4.32%	8.11%
NS(=O)(=O)CCNC(=O)c1nnn(-c2ccc(F)cc2)c1C1CC1	-3.36%	-8.62%
CCc1nc(C2CCCN2CC(=O)Nc2c(C)nn(C)c2C)no1 (stereo not drawn)	3.31%	-7.62%
CCN1CCN(CC(O)c2ccc(F)cc2)CC1 (stereo not drawn)	-6.48%	19.4%
CN1CCC(Cc2cc(Nc3ncccn3)ncn2)CC1	7.7%	7.59%
CCNC(=O)C1CCN(Cc2csc(-c3ccc(C)o3)n2)CC1	6.68%	-30.3%
O=C(NCCc1cccs1)[C@H]1CO[C@H]2CCNC[C@H]2C1	2.09%	2.12%
Cn1cc(CN2CCn3cc(CNC(=O)C4CCC4)nc3C2)cn1	1.34%	-6.29%

Structure (SMILES)	Percent Effect [1]	Percent Effect [2]
CCn1ncnc1C(NC(=O)CC1CCN(C(C)C)CC1)C1CC1 (stereo not drawn)	1.82%	-13.7%
O=C1COc2ccc(C(=O)NS(=O)(=O)c3ccc(F)cc3F)cc2N1	0.0843%	17.8%
CCn1ncnc1C(C)NC(=O)C1CCN(C(=O)COC)CC1 (stereo not drawn)	6.73%	11.1%
Cc1cccc(-c2noc(CN3CCCC3Cn3cccn3)n2)c1 (stereo not drawn)	-8.22%	28.6%
N#Cc1ccccc1OCCN1CCn2c(nnc2C2CC2)C1	-1.13%	-21.3%
COc1cc(N2C[C@H]3OCC[C@H]3[C@H](C(=O)NC3CC3)C2)ncn1	3.81%	-2.62%
CN(C)C(=O)CN1C(=O)CCC12CCN(Cc1ccc(F)cc1)CC2	1.43%	-5.2%
O=C(CCCc1nc2ccccc2[nH]1)N1CCCC(n2cccn2)C1 (stereo not drawn)	0.834%	3.01%
CNC(=O)[C@H]1C[C@H]2OCC[C@H]2N(Cc2cccc3ccccc23)C1	0.598%	-15.6%
Cc1noc2ncc(C(=O)N(CC3CCOC3)C3CC3)cc12 (stereo not drawn)	2.12%	24.4%
Cc1ncc(CNC(=O)N(C)C2CCN(c3ccccc3)C2=O)s1 (stereo not drawn)	-3.19%	24.6%
Cn1cc(CN2CC[C@H]3OCC[C@@H](C(=O)N4CCCCO4)[C@@H]3C2)cn1	2.85%	-10.1%
c1ccc2oc(NC3CCCN(Cc4noc(C5CC5)n4)C3)nc2c1 (stereo not drawn)	-5.59%	-6.82%
Cc1nc(C2CCCN(C(=O)CCCn3cccn3)C2)no1 (stereo not drawn)	-5.28%	-27.3%
Cc1ncccc1OC1(C(=O)NCCNc2ccccc2)CCNCC1	-0.792%	6.67%
NC(=O)CN1CCCN(C(=O)c2ccn(-c3ccccc3)n2)CC1	-2.4%	6%
Cc1cccc(CNC2CCCc3c2cnn3C)c1 (stereo not drawn)	0.855%	-9.23%
COCc1c(C(=O)NC2CCCC2)nnn1-c1ccc(C)cc1	-4.96%	10.2%
CN(C)C(=O)CCC(=O)NCc1cccnc1-n1cnc2ccccc21	-3.48%	-4.51%
